What follows are compounds tested on Plasmodium falciparum (assay: GSK_TCMDC: Inhibition of Plasmodium falciparum 3D7 in whole red blood cells, using parasite LDH activity as an index of growth. Test compounds present at 2uM).
Format: functional

SMILES | Inhibition
O=C(Nc1ccc(OC2CCN(Cc3ccc(F)cc3)C2)cc1)c1ccco1.O=C(O)C(F)(F)F (stereo not given) | 88%
CCCNCc1ccc(-c2ccc(CN(Cc3ccc4c(c3)OCO4)C(=O)[C@H]3CCCO3)cc2)nc1.O=C(O)C(F)(F)F | 90%
Cc1cc(-c2cccc(CNCCc3ccc(Cl)cc3)c2)cnc1N.Cl | 90%
COc1cccc(NC(=O)COc2ccc(C(=O)Nc3nc4ccccc4[nH]3)cc2)c1 | 99%
FC(F)(F)c1ccc2[nH]c(-c3ccc(-c4cccc(CN5CCC(CCN6CCCCC6)CC5)c4)cc3)nc2c1.O=C(O)C(F)(F)F | 100%
CCC1(C)N=C(N)N=C(N)N1c1ccccc1.Cl (stereo not given) | 98%
COc1ccc(Cl)cc1NC(=O)Nc1ccnc2ccccc12 | 100%
O=C(Nc1cccc(-c2ccc(-c3nc4cc(C(F)(F)F)ccc4[nH]3)cc2)c1)c1cccnc1 | 100%
CCCCCNc1ccnc2cc(Cl)ccc12 | 97%
COc1ccc(Br)cc1/C=C/C(=O)Nc1ccc2c(c1)CCCN(C)C2 | 84%
CN1CCCN(c2ccnc3cc4c(cc23)N(C(=O)c2ccc(Cl)c(Cl)c2)CC4)CC1.Cl | 100%
COc1cc(/C=C/C(=O)NCC(CCNc2cc(=O)c3ccccc3[nH]2)NCc2cc(Br)cc(Br)c2)cc(OC)c1 (stereo not given) | 90%
Cc1cc(Cl)ccc1N(Cc1ccccc1)c1ccnc(Cl)n1 | 97%
CC[C@H]1CN(Cc2ccccc2Br)CC[C@H]1CCCc1ccnc2ccc(O)cc12 | 86%
CN1CCC(C(=O)N(Cc2ccc(-c3ccc(CNCCc4ccc(S(C)(=O)=O)cc4)cn3)cc2)Cc2cccc(F)c2)CC1.O=C(O)C(F)(F)F | 98%
Nc1c(Cl)cc(C(O)CNCCCCCOCCCc2ccc3ncccc3c2)cc1Cl.O=C(O)/C=C/C(=O)O (stereo not given) | 96%
O=C(/C=C/c1ccc(Cl)c(Cl)c1)N1CCC(NCc2ccc3[nH]ccc3c2)CC1 | 97%
N#Cc1cncc(-c2nc3c(N4CCC(Cc5ccccc5)CC4)cccc3n2CCNCc2ccccc2)c1.O=C(O)C(F)(F)F | 99%
COc1ccc(Cn2cncc2CN(CCC(C)C)C(=O)c2ccc(Cl)nc2Cl)cc1.O=C(O)C(F)(F)F | 87%
COc1ccc(CCN(C)CCOc2ccc(NC(=O)c3cccc4c(=O)c5cc(SC)ccc5[nH]c34)cc2)cc1OC | 97%

SMILES | Inhibition
Br.COc1cc(CCCON2C(=N)N=C(N)NC2(C)C)cc(OC)c1OC | 98%
CCCOc1ccc2ccccc2c1CNCCCCCCNCc1c(OCCC)ccc2ccccc12.CS(=O)(=O)O | 94%
CC1CN(Cc2ccc(-c3ccc(-c4nc5cc(F)ccc5[nH]4)s3)cc2)CC(C)O1.O=C(O)C(F)(F)F (stereo not given) | 88%
CN1CCCN(Cc2cccc(-c3cccc(NC(=O)c4cccc(Cl)c4)c3)c2)CC1.O=C(O)C(F)(F)F | 96%
CN(CCN1CCC(c2c[nH]c3ccccc23)CC1)c1ccc(-c2nc3cc(Cl)c(Cl)cc3[nH]2)cc1 | 100%
CCCCOC(=O)[C@H](CCC)NC(=O)c1ccc(NS(=O)(=O)c2ccc3nc(N)[nH]c(=O)c3c2)cc1 | 99%
Cc1cccc2nc(C(=O)Nc3nc(CN4CCC(C)CC4)cs3)cn12 | 94%
CCCN(CCC)S(=O)(=O)c1ccc(C(=O)Nc2nc3ccc(-c4cc(=O)[nH]c(Nc5ccccc5Cl)n4)cc3[nH]2)cc1 | 100%
Nc1nccc2ccc(-c3ccc4nccn4c3)cc12.O=C(O)C(F)(F)F | 100%
Cc1cnc2ccc(NS(=O)(=O)c3sc4ccc(Cl)cc4c3C)cc2c1N1CCNCC1.Cl | 99%
CCC(CC)OC(=O)C(C)c1cccc(C(=O)c2ccccc2)c1 (stereo not given) | 93%
Cl.c1ccc2c(Nc3ccc(Cc4ccc(Nc5c6ccccc6nc6ccccc56)cc4)cc3)c3ccccc3nc2c1 | 100%
CCCc1cc(C)ccc1OCCCON1C(NC(=O)OCC)=NC(NC(=O)OCC)=NC1(C)C | 95%
COc1ccc(-c2cccc(NC(=O)c3ccc(Cl)cc3)c2)cc1CNC(C)C.O=C(O)C(F)(F)F | 100%
O=C(NCc1cccc(Cl)c1)c1ccc(CNC2CCN(Cc3ccccc3)CC2)cc1.O=C(O)C(F)(F)F | 100%
Cc1ccc(CN2CCCN(Cc3cccc(NC(=O)c4cc5ccccc5s4)c3)CC2)cc1C.O=C(O)C(F)(F)F | 92%
CS(=O)(=O)Nc1cccc(-c2cnc3[nH]cc(-c4ccc(C(=O)O)c(F)c4)c3c2)c1 | 99%
COc1ccccc1C1CCN(CCN2CCC(NC(=O)c3ccc(-c4ccc(C#N)cc4)cc3)CC2)CC1 | 99%
O=C(NCc1ccc(F)cc1)c1cnc(N2CCN(c3ccncc3)CC2)c(Cl)c1.O=C(O)C(F)(F)F | 98%
O=C(Nc1cccc(F)c1)N(Cc1ccc(-c2ccc(CN3CCNCC3)cc2)cc1)C1CCN(Cc2ccccc2)CC1.O=C(O)C(F)(F)F | 100%
